The text below walks through data of PubChem BioAssay (EPA / NIEHS).

SMILES strings stand for the structures. Values joined by “and” are separate entries in the source; they are usually repeats but may differ in a detail not shown here. Equal entries are not always repeated. Where a structure was tested more than once in an assay, its records may differ in their call. Active and inactive are the calls of the source. Rule for the calls: active = hit-call score of the fitted dose curve at least 0.9, where 1 is the maximum; inactive = score below 0.9.

Read-out in one experiment: Epidermal growth factor receptor (EGFR), EGFR (gene 1956)
The experiment can be described thus: BSK_hDFCGF_EGFR: BioMAP Diversity Plus: hDFCGF Assay for Epidermal growth factor receptor (EGFR) Biomarker Activity (AID 2283057). The note with it: primary human foreskin fibroblasts; actives raise or lower the signal. Put shortly:
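Primary human foreskin fibroblasts (hDFCGF system), sampled 24 h after dosing; EGFR quantified by ELISA. Bidirectional fit relative to DMSO baseline; SRB total-protein staining in parallel cultures for cytotoxicity.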
With `O=C(O)CCCOc1ccc(Cl)cc1Cl`, the outcome was inactive.
What is called AC50 is the midpoint of the concentration-response curve, whichever way the signal moves. Consider `O=C(O)C(F)(F)C(F)(F)C(F)(F)C(F)(F)C(F)(F)C(F)(F)C(F)(F)F`, for which the AC50 is 22.4 µM (active) and the result was inactive.
As to `COc1nn(CSP(=S)(OC)OC)c(=O)s1`, the outcome was inactive.
For the compound `CC1(c2ccc(Oc3ccccc3)cc2)OC(=O)N(Nc2ccccc2)C1=O` (centres undefined), the outcome was inactive.
Same read-out and setting: the value for `ClC1C(Cl)C(Cl)C(Cl)C(Cl)C1Cl` (centres undefined) was “inactive”.
As to `N#CN`, the result was inactive.
With `COC(=O)c1ccccc1S(=O)(=O)NC(=O)N(C)c1nc(C)nc(OC)n1`, the result was inactive.
The same measure, in the same setting: the value for `O=C(NC(=O)c1c(F)cccc1F)Nc1ccc(OC(F)(F)C(F)OC(F)(F)F)c(Cl)c1` (centres undefined) was “inactive”; that for `CNC(=O)/C=C(\C)OP(=O)(OC)OC` was “inactive”.
On to `O=S(=O)(O)C(F)(F)C(F)(F)C(F)(F)C(F)(F)C(F)(F)C(F)(F)C(F)(F)C(F)(F)F`, for which the AC50 was 3.97 µM (active) and the result was inactive.
`COc1cc(OC)nc(NC(=O)NS(=O)(=O)c2cc(NC=O)ccc2C(=O)N(C)C)n1`: the result was inactive.
Still for that read-out and setting: the value for `O=C(O)COc1ccc(Cl)cc1Cl` was “inactive”.
Regarding `CC1(C)C(C=C(Cl)Cl)C1C(=O)OC(C#N)c1ccc(F)c(Oc2ccccc2)c1` (centres undefined), the AC50 was 3.84 µM (active).
With `CCN(CC)C(=O)SCc1ccc(Cl)cc1`, the result was inactive.
`Oc1cc(Cl)ccc1Oc1ccc(Cl)cc1Cl`: the AC50 is 5.45 µM (active) and 5.46 µM (active); the result was inactive.
Consider `Oc1ccc(Cl)cc1Cc1ccccc1`, for which the AC50 was 12.4 µM (active) [middle of 4 runs] and the result was inactive.
Regarding `C[C@H]1[C@H](c2ccc(Cl)cc2)SC(=O)N1C(=O)NC1CCCCC1`, the outcome was inactive.
With `CC(C)(C)C(O)/C(=C\c1ccc(Cl)cc1Cl)n1cncn1` (centres undefined), the outcome was inactive.
Consider `CCC(C)(NC(=O)c1cc(Cl)c(C)c(Cl)c1)C(=O)CCl` (centres undefined), for which the AC50 was 30.6 µM (active).
For `COC(=O)c1ccccc1CS(=O)(=O)NC(=O)Nc1nc(OC)cc(OC)n1`, the result was inactive.
Turning to `COC(=O)c1ccccc1S(=O)(=O)NC(=O)Nc1nc(C)nc(OC)n1`, the result was inactive.
Turning to `CC(C)OC(=O)Nc1cccc(Cl)c1`, the result was inactive.
In the case of `CCOc1nc(NC)nc(NC(=O)NS(=O)(=O)c2ccccc2C(=O)OC)n1`, the outcome was inactive.
On the same count and under the same terms, the value for `O=C(Nc1ccccc1)Nc1cnns1` was “inactive”; that for `CNC(=O)Oc1ccccc1OC(C)C` was “inactive”.
With `O=[N+]([O-])c1c(Cl)c(Cl)c(Cl)c(Cl)c1Cl`, the outcome was inactive.

Read-out in a further experiment: Interleukin-8 (IL8), CXCL8 (gene 3576)
The experiment can be described thus: BSK_hDFCGF_IL8: BioMAP Diversity Plus: hDFCGF Assay for Interleukin-8 (IL8) Biomarker Activity (AID 2283058). The note with it: primary human foreskin fibroblasts; actives raise or lower the signal. Put shortly:
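IL-8 levels read by ELISA at 24 hours after dosing human skin fibroblast cultures. Parallel SRB staining assessed overt cytotoxicity, and gain or loss of signal was fitted against DMSO control.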
On to `O=C(O)CCCOc1ccc(Cl)cc1Cl`, for which the outcome was inactive.
Turning to `O=C(O)C(F)(F)C(F)(F)C(F)(F)C(F)(F)C(F)(F)C(F)(F)C(F)(F)F`, the outcome was inactive.
Same read-out and setting: the value for `COc1nn(CSP(=S)(OC)OC)c(=O)s1` was “inactive”; that for `CC1(c2ccc(Oc3ccccc3)cc2)OC(=O)N(Nc2ccccc2)C1=O` (centres undefined) was “inactive”.
Turning to `ClC1C(Cl)C(Cl)C(Cl)C(Cl)C1Cl` (centres undefined), the outcome was inactive.
On to `N#CN`, for which the outcome was inactive.
Regarding `COC(=O)c1ccccc1S(=O)(=O)NC(=O)N(C)c1nc(C)nc(OC)n1`, the outcome was inactive.
As to `O=C(NC(=O)c1c(F)cccc1F)Nc1ccc(OC(F)(F)C(F)OC(F)(F)F)c(Cl)c1` (centres undefined), the outcome was inactive.
In the case of `CNC(=O)/C=C(\C)OP(=O)(OC)OC`, the result was inactive.
Take `O=S(=O)(O)C(F)(F)C(F)(F)C(F)(F)C(F)(F)C(F)(F)C(F)(F)C(F)(F)C(F)(F)F`: the outcome was inactive.
As for `COc1cc(OC)nc(NC(=O)NS(=O)(=O)c2cc(NC=O)ccc2C(=O)N(C)C)n1`, the outcome was inactive.
For `O=C(O)COc1ccc(Cl)cc1Cl`, the outcome was inactive.
Still for that read-out and setting: for `CC1(C)C(C=C(Cl)Cl)C1C(=O)OC(C#N)c1ccc(F)c(Oc2ccccc2)c1` (centres undefined) the value was “inactive”.
Consider `CCN(CC)C(=O)SCc1ccc(Cl)cc1`, for which the result was inactive.
As for `Oc1cc(Cl)ccc1Oc1ccc(Cl)cc1Cl`, the AC50 was 30 µM (active) [middle of 4 runs].
`Oc1ccc(Cl)cc1Cc1ccccc1`: the AC50 is 31.3 µM (active) [middle of 7 runs].
`C[C@H]1[C@H](c2ccc(Cl)cc2)SC(=O)N1C(=O)NC1CCCCC1`: the outcome was inactive.
The same measure, in the same setting: for `CC(C)(C)C(O)/C(=C\c1ccc(Cl)cc1Cl)n1cncn1` (centres undefined) the value was “inactive”.
For the compound `CCC(C)(NC(=O)c1cc(Cl)c(C)c(Cl)c1)C(=O)CCl` (centres undefined), the AC50 was 30.9 µM (active).
On to `COC(=O)c1ccccc1CS(=O)(=O)NC(=O)Nc1nc(OC)cc(OC)n1`, for which the outcome was inactive.
With `COC(=O)c1ccccc1S(=O)(=O)NC(=O)Nc1nc(C)nc(OC)n1`, the outcome was inactive.
The same measure, in the same setting: for `CC(C)OC(=O)Nc1cccc(Cl)c1` the value was “inactive”.
With `CCOc1nc(NC)nc(NC(=O)NS(=O)(=O)c2ccccc2C(=O)OC)n1`, the result was inactive.
With `O=C(Nc1ccccc1)Nc1cnns1`, the outcome was inactive.
Consider `CNC(=O)Oc1ccccc1OC(C)C`, for which the result was inactive.
With `O=[N+]([O-])c1c(Cl)c(Cl)c(Cl)c(Cl)c1Cl`, the result was inactive.

Read-out in the next experiment: not listed separately
The experiment can be described thus: BSK_hDFCGF_Proliferation: Cell Proliferation Assessment in the BioMAP Diversity Plus: hDFCGF Assay (AID 2283059).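 Note: curves fitted for both rise and fall of signal versus DMSO baseline.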 The note with it: primary human foreskin fibroblasts. Put shortly:
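Sub-confluent human foreskin fibroblast cultures receive test chemical […]. Relative cell number is quantified by sulforhodamine B staining (0.1%, after 10% TCA fixation) at 560 nm, with bidirectional fitting referenced to DMSO.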
`O=C(O)CCCOc1ccc(Cl)cc1Cl`: the result was inactive.
Turning to `O=C(O)C(F)(F)C(F)(F)C(F)(F)C(F)(F)C(F)(F)C(F)(F)C(F)(F)F`, the AC50 was 8.07 µM (active) and the outcome was inactive.
With `COc1nn(CSP(=S)(OC)OC)c(=O)s1`, the outcome was inactive.
Take `CC1(c2ccc(Oc3ccccc3)cc2)OC(=O)N(Nc2ccccc2)C1=O` (centres undefined): the result was inactive.
`ClC1C(Cl)C(Cl)C(Cl)C(Cl)C1Cl` (centres undefined): the AC50 was 28.1 µM (active) and 24.6 µM (active); the outcome was inactive.
Consider `N#CN`, for which the result was inactive.
Same read-out and setting: for `COC(=O)c1ccccc1S(=O)(=O)NC(=O)N(C)c1nc(C)nc(OC)n1` the value was “inactive”.
For the compound `O=C(NC(=O)c1c(F)cccc1F)Nc1ccc(OC(F)(F)C(F)OC(F)(F)F)c(Cl)c1` (centres undefined), the result was inactive.
The same measure, in the same setting: the value for `CNC(=O)/C=C(\C)OP(=O)(OC)OC` was “inactive”; that for `O=S(=O)(O)C(F)(F)C(F)(F)C(F)(F)C(F)(F)C(F)(F)C(F)(F)C(F)(F)C(F)(F)F` was “inactive”.
The same measure, in the same setting: for `COc1cc(OC)nc(NC(=O)NS(=O)(=O)c2cc(NC=O)ccc2C(=O)N(C)C)n1` the value was “inactive”.
`O=C(O)COc1ccc(Cl)cc1Cl`: the outcome was inactive.
As for `CC1(C)C(C=C(Cl)Cl)C1C(=O)OC(C#N)c1ccc(F)c(Oc2ccccc2)c1` (centres undefined), the AC50 is 13.2 µM (active).
As for `CCN(CC)C(=O)SCc1ccc(Cl)cc1`, the result was inactive.
On to `Oc1cc(Cl)ccc1Oc1ccc(Cl)cc1Cl`, for which the AC50 is 4.61 µM (active) [middle of 4 runs].
As to `Oc1ccc(Cl)cc1Cc1ccccc1`, the AC50 was 7.84 µM (active) [middle of 7 runs].
Same read-out and setting: for `C[C@H]1[C@H](c2ccc(Cl)cc2)SC(=O)N1C(=O)NC1CCCCC1` the value was 9.3 µM (active); for `CC(C)(C)C(O)/C(=C\c1ccc(Cl)cc1Cl)n1cncn1` (centres undefined), 29.8 µM (active); for `CCC(C)(NC(=O)c1cc(Cl)c(C)c(Cl)c1)C(=O)CCl` (centres undefined), 4.14 µM (active).
Take `COC(=O)c1ccccc1CS(=O)(=O)NC(=O)Nc1nc(OC)cc(OC)n1`: the result was inactive.
Same read-out and setting: for `COC(=O)c1ccccc1S(=O)(=O)NC(=O)Nc1nc(C)nc(OC)n1` the value was “inactive”.
Still for that read-out and setting: for `CC(C)OC(=O)Nc1cccc(Cl)c1` the value was “inactive”; for `CCOc1nc(NC)nc(NC(=O)NS(=O)(=O)c2ccccc2C(=O)OC)n1`, “inactive”.
The same measure, in the same setting: the value for `O=C(Nc1ccccc1)Nc1cnns1` was “inactive”; that for `CNC(=O)Oc1ccccc1OC(C)C` was “inactive”.
For the compound `O=[N+]([O-])c1c(Cl)c(Cl)c(Cl)c(Cl)c1Cl`, the AC50 is 19.7 µM (active).
